# Source: PubChem (National Center for Advancing Translational Sciences (NCATS))
# Hits are enriched below; roughly 17% of the tested compounds scored in any of these assays.
# ATXN2 expr inh – ATXN2 expression inhibition; 360,000 compounds, 0.72% hits; HEK-293 ATXN2-luciferase reporter, luminescence, 24 h; Potency, µM (top dose mostly 57 µM), without a hit: top-dose activity change, negative = inhibition, most hits filed as inhibitors; further: on the % scale 0 is the no-effect control and ±100 the full control effect; nearly all actives have a fitted effect of over 55% in size
#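 ATXN2-luciferase reporter cells (luciferase flanked by upstream and downstream ATXN2 gene portions) were treated 24 h at 37 °C with compounds at up to 57 uM. SteadyGlo luminescence gave expression; GF-AFC fluorescence gave viability.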
# TDP1 cell CPT – growth inhibition of DT40 Tdp1-/-;hTDP1 cells with camptothecin (screen for TDP1 inhibitors); chicken DT40 Tdp1-/-;hTDP1 cells + 20 nM CPT, ATP luminescence, 48 h; Potency, µM (top dose mostly 46.2 µM), without a hit: at the top dose activity change, negative = growth inhibition, hits mostly inhibitors; 420,000 compounds, 12% hits; further: on the % scale 0 is the no-effect control and ±100 the full control effect; nearly all actives have a fitted effect of over 55% in size
#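 Cell growth measured by CellTiter-Glo luminescence after a minimum 48 h, 37 C compound exposure with 20 nM CPT in Tdp1-knockout DT40 cells stably expressing hTDP1, seeded 400/well; qHTS titration format.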
# TDP1 cell noCPT – qHTS for Inhibitors of human tyrosyl-DNA phosphodiesterase 1 (TDP1): qHTS in cells in absence of CPT | DT40 Tdp1-/- hTDP1 cells, no CPT, ATP luminescence, 48 h | AID 686978, 2013 | 420,000 compounds, 15% hits | Potency, µM (doses to about 46.2 µM), inactives show at the top dose activity change, negative = growth inhibition, usual class: inhibitors; further: on the % scale 0 is the no-effect control and ±100 the full control effect; nearly all actives have a fitted effect of over 55% in size
#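 Readout: luminescence from CellTiter-Glo after 30 min in the dark at RT. Cells: DT40 Tdp1-/- with stable hTDP1, 400/well. Exposure: compounds alone, ≥48 hr, 37 °C.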
# TGFb SMAD3 inh – blocks TGF-b signaling; HepG2 CAGA-GFP TGF-b/SMAD3 reporter, GFP fluorescence, 18 h; TGF-beta stimulated, 500 pg/mL final; Potency, µM (series often up to 46.1 µM), inactives show top-dose activity, negative = inhibition, most hits filed as inhibitors; 410,000 compounds, 1.2% hits; AID 588855; further: on the % scale 0 is the no-effect control and ±100 the full control effect; nearly all actives have a fitted effect of over 65% in size
#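 Inhibition was scored as loss of TGF-beta-induced (500 pg/mL final, 18 hours, 37 degrees C) GFP in HEPG2 cells carrying a CAGA-GFP reporter, in DMEM with 1% FBS. Well GFP was summed per cell; Activity was normalised to unstimulated and stimulated DMSO wells, then concentration-response fitting.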
# ATXN viability – cell viability loss in ATXN counter-screen. S2 cells (HEK-293 line with an ATXN2-luciferase reporter) viability, CellTiter-Fluor protease fluorescence, 24 h. Potency, µM (highest dose often 56.7 µM), hits mostly cytotoxic. 400,000 compounds, 0.49% hits. AID 651635; further: nearly all actives have a fitted effect of over 40% in size
# HepG2 tox – HepG2 cytotoxicity, counter-screen for TGF-b inhibitors | Potency, µM (doses to about 46.1 µM), inactives show top-dose activity change, negative = cytotoxicity, most hits filed as cytotoxic | HepG2 CAGA-GFP viability, ATP luminescence, 18 h | 410,000 compounds, 0.76% hits
#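 CellTiter-Glo luminescence gave cytotoxicity after 18 hours at 37 degrees C. The cells were HepG2 CAGA-GFP in 1% FBS DMEM, stimulated with 500 pg/mL TGF-beta after compound addition. %Activity was normalised to no-cell wells (complete cell-killing) and DMSO (no toxicity), and curves were fitted and classified.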
# * = called active by the depositor; i = inactive; ? = inconclusive; · = no result shown; [ ] = dose if it differs, or a comment. The call rests on the fitted dose curve; in most records, active means well fitted curve in the direction sought with a large enough effect; inconclusive means small, poorly fitted or top-dose-only effect, or another doubt; inactive means no such curve, though single readings can be large; an effect the other way counts as inactive or inconclusive. Potency means the concentration at half of the fitted maximal effect.
SMILES,ATXN2 expr inh,TDP1 cell CPT,TDP1 cell noCPT,TGFb SMAD3 inh,ATXN viability,HepG2 tox
CC(C)n1c(-c2ccccc2F)n[nH]c1=S,-10%,-1%,-12%,3%,i,-18%
CN(C)c1ccc(/C=C(/C(=O)c2ccc(Cl)cc2Cl)n2cncn2)cc1,-23%,23µM*,23µM*,-11%,i,-6%
Cc1cccc(N2CCN(C(=S)Nc3ccc4nc5n(c(=O)c4c3)CCCCC5)CC2)c1C,-30%,?,21µM*,-12%,i,-31%
CCOc1ccccc1-c1cc(C(=O)N/N=C/c2ccc(O)c(OC)c2)c2ccccc2n1,55%,1.5µM*,0.58µM*,-24%,i,-23%
CCn1ncc(S(=O)(=O)NCc2ccccc2Cl)c1C,0%,-11%,19%,4%,i,-10%
Cc1cccc(N2CCN(C(=O)c3c(C)oc4ncnc(N5CCCCC5)c34)CC2)c1C,?,16µM*,8.2µM*,-2%,?,-17%
CCc1ccc(-n2c(SCc3nc(-c4cc(OC)ccc4OC)no3)nnc2-c2ccccc2)cc1,-16%,18µM*,21µM*,?,?,-30%
Cc1ccc(N=Cc2sccc2C)cc1C,7%,18%,-4%,-8%,i,1%
CCOc1ccc(NS(=O)(=O)c2cccc(C(=O)N3CCN(C/C=C/c4ccccc4)CC3)c2)cc1,?,?,16µM*,?,?,-32%
CN(C)S(=O)(=O)c1cccc(NC(=O)COc2ccc(C(=O)c3ccccc3)cc2)c1,-38%,18µM*,16µM*,-33%,i,22µM*
S=C(Nc1cccc(Cl)c1)Nc1cccc2cnccc12,-26%,16µM*,18µM*,-11%,i,-33%
COc1ccc(/C=C/C(=O)c2nc3ccccc3n2CC(=O)c2ccc(OC)cc2)cc1,0%,4%,-13%,-6%,i,-19%
COc1ccc(CCC(C)NC(=O)Cc2ccc(OC)c(OC)c2)c(OC)c1 (centres undefined),·,?,18µM*,-22%,i,-34%
CCC(C)[C@H]1CN=C(N)N1CCc1cccc2ccccc12 (some centres undefined),-31%,1.8µM*,2.1µM*,?,i,-59%
CC(C)CNC(=O)c1cc(-c2ccco2)on1,-9%,16µM*,18µM*,10%,i,2%
CC(C)OCCCN(CC(O)c1ccccc1)CC(O)c1ccccc1 (centres undefined),0%,?,?,-2%,i,3%
Cc1cc2oc(C(=O)N(Cc3ccccc3)C3CCS(=O)(=O)C3)cc(=O)c2cc1Cl (centres undefined),1%,?,?,-7%,i,-8%
O=c1[nH]c2c(c(=O)[nH]1)CCCCCC2,9%,9%,-2%,7%,i,6%
COC(=O)c1ccc(NC(=O)CSC2=NC(=O)C(c3ccccc3)C(=O)N2)cc1 (centres undefined),-16%,-7%,13%,-3%,i,40%
CN(c1ccccc1)S(=O)(=O)c1cccc(C(=O)NCc2ccccc2)c1,·,?,16µM*,-2%,?,-20%
O=C(Cc1ccc(Cl)cc1)c1c(O)cc(O)cc1O,·,-9%,-5%,·,·,·
CCOc1ccc(S(=O)(=O)N(CC(=O)NCc2cccnc2)c2ccc(C)cc2)cc1,-13%,?,?,-17%,i,-21%
CCCN(C(=O)c1c(C)oc2ncnc(N3CCOCC3)c12)c1ccc(Cl)c(Cl)c1,14%,-1%,0%,115%,i,4%
CC(C)OCCCNC(=O)c1ccc2c(c1)NC(=O)c1ccccc1S2,-6%,-29%,-22%,?,i,-28%
CCOC(=O)C1(Cc2ccccc2)CCN(Cc2ccc(C)s2)CC1,-37%,?,23µM*,2%,i,-1%
SMILES,ATXN2 expr inh,TDP1 cell CPT,TDP1 cell noCPT,TGFb SMAD3 inh,ATXN viability,HepG2 tox
CCOC(=O)C1=C(COC(=O)CCOc2ccc(OC)cc2)NC(=O)NC1C (centres undefined),·,-4%,-5%,-3%,?,-10%
COc1ccc(CN2CCNC(=O)C2CC(=O)N(C)Cc2ccno2)c(F)c1 (centres undefined),1%,-4%,5%,-3%,i,-20%
COC1=C(N)C(=O)c2nc(C)ccc2C1=O,-5%,5.2µM*,7.3µM*,-24%,?,-5%
COc1ccc(-c2nnn(CC(=O)N3CCN(c4ccc(F)cc4)CC3)n2)cc1,5%,-5%,15%,-6%,i,-1%
O=C(N/N=C/c1ccccc1F)c1cccc2ccccc12,6%,?,?,-14%,i,-10%
CCC(C)(C)C1CCC2(CC1)NC(=O)N(CC(=O)N1CCN(C(=O)c3ccco3)CC1)C2=O (centres undefined),-5%,-29%,-4%,-2%,i,-11%
NC(=O)C1(Nc2ccc(Cl)cc2)CCCC1,-8%,0%,-16%,-2%,i,-27%
COc1ccc2cc3cc(C(=O)Nc4cc(C)c(Cl)cc4OC)oc3nc2c1,2%,-1%,?,0%,i,-1%
NC(=O)NS(=O)(=O)c1ccc(Cl)cc1,8%,·,·,·,i,·
CSc1nc(C(=O)N2CCc3c([nH]c4ccccc34)C2c2ccccn2)cs1 (centres undefined),-10%,1%,?,-6%,i,-2%
CC(=O)CSc1ncnc2scc(-c3ccc(F)cc3)c12,3%,0%,-1%,17%,i,2%
CC1CC(C)CN(CCOCCSc2ccc(Cl)cc2)C1 (centres undefined),?,21µM*,16µM*,-29%,?,-45%
COc1ccc(Cl)cc1NC(=O)CCCS(=O)(=O)c1nc(-c2ccc(OC)c(OC)c2)cc(C(F)(F)F)n1,·,1.5µM*,2.1µM*,2.8µM*,·,14µM*
Cn1nc(-c2ccc(C(=O)N3CCN(Cc4ccccc4)CC3)cc2)c2ccccc2c1=O,·,23µM*,18µM*,0%,·,-36%
COc1cc2c(cc1OC)C(Cc1ccc(O)cc1)N(C)CC2 (centres undefined),-4%,-4%,-4%,7%,i,-17%
COc1ccc(C(=O)c2ccc(OC)c(OC)c2OC)cc1,-14%,3.7µM*,3.7µM*,-26%,?,-24%
O=[N+]([O-])c1ccc(O)c(-c2cc(C(F)(F)F)nc(-c3ccccc3)n2)c1,·,0.58µM*,0.65µM*,?,?,-42%
Cc1nc2sc(C(=O)N(C)c3ccccc3)c(NC(=O)c3ccccc3Cl)c2c(C)c1C,9%,?,?,16%,i,8%
